Source: the supplement of paper PMC6135742
Where a name gives a salt, the structure may show the parent alone. ± gives the standard deviation of the averaged measurements. The full ranking holds about 2,600 compounds; the median of “MBP+ mature oligodendrocyte number relative to DMSO vehicle control” is about -0.34, and the highest 2% start at about 13. What follows is part of a selection rich in the highest values, with near analogues and random picks from the rest.

Tested on: jimpy (Plp1 jimpy) mouse iPSC-derived oligodendrocyte progenitor cells
Test: MBP+ mature oligodendrocyte number relative to DMSO vehicle control (SDs above negative control mean); higher = more surviving jimpy oligodendrocytes (rescue)
Conditions: 10 µM; 3 days
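Note: 10 µM single dose with 3-day oligodendrocyte differentiation.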

Compound	MBP+ mature oligodendrocyte number
C=CC(=O)N1CCC[C@@H](n2nc(-c3ccc(Oc4ccccc4)cc3)c3c(N)ncnc32)C1	0.104
Cc1ccc(C(=O)N(CCCN)[C@@H](c2oc3cc(Cl)ccc3c(=O)c2Cc2ccccc2)C(C)C)cc1	< -4.81
c1ccc(CN2CCC3(CCCc4ccccc43)CC2)cc1 [L-687,384 hydrochloride]	0.735
Cc1cccc(CN2CCN(C(c3ccccc3)c3ccc(Cl)cc3)CC2)c1 (stereo not drawn) [Meclizine 2HCl]	-4.88
Cc1nn(-c2ccccc2)c(C)c1C=NN1CCN(Cc2ccccc2)CC1	14.2 ± 1.6
Nc1n[n+]([O-])c2ccccc2[n+]1[O-] [Tirapazamine]	-2.44
O=c1sn(-c2cccc3ccccc23)c(=O)n1Cc1ccccc1 [Tideglusib]	-0.769
NNC(=O)CSc1nc2scc(-c3ccccc3)c2c(=O)n1-c1ccccc1	-0.637
OC(CCN1CCCCC1)(c1ccccc1)C1CC2C=CC1C2 (stereo not drawn) [Biperiden hydrochloride]	2.59
OC(CCN1CCCCC1)(c1ccccc1)C1CCCCC1 (stereo not drawn) [Trihexyphenidyl hydrochloride]	-0.104
OC(CCN1CCCCC1)(c1ccccc1)C1CC2C=CC1C2 (stereo not drawn) [Biperiden HCl]	13.7
O=c1cc(-c2cccc3c2Sc2ccccc2S3)oc(N2CCOCC2)c1	-3.99
C[N+]1(C)CCC(OC(=O)C(c2ccccc2)c2ccccc2)CC1 [4-DAMP methiodide]	2.86
O=C(O)c1ccccc1 [Benzoic Acid]	0.66
C[N+]1(C)CCC(OC(=O)C(c2ccccc2)c2ccccc2)CC1	0.467
C[N+]1(C)CCC(=C(c2ccccc2)c2ccccc2)CC1 [Diphemanil Methylsulfate]	19.2
C=C1CC[C@H](O)C/C1=C/C=C1\CCC[C@]2(C)[C@@H]([C@H](C)CCCC(C)C)CC[C@@H]12 [Vitamin D3]	5.56
C=C1/C(=C\C=C2/CCC[C@]3(C)[C@@H]([C@H](C)/C=C/[C@H](C)C(C)C)CC[C@@H]23)C[C@@H](O)C[C@@H]1O [Doxercalciferol]	8.14
C=C1CC[C@H](O)C/C1=C/C=C1\CCC[C@]2(C)[C@@H]([C@H](C)/C=C/[C@H](C)C(C)C)CC[C@@H]12 [Vitamin D2]	21.5
CCCCCCCCCCCCCCSCC(=O)O [Tetradecylthioacetic acid]	0.00298
CCCCC[C@H](O)/C=C/[C@H]1[C@H](O)CC(=O)[C@@H]1CCCCCCC(=O)O [Alprostadil]	0.793
CCCCC(F)(F)[C@@]1(O)CC[C@H]2[C@@H](CC(=O)[C@@H]2CCCCCCC(=O)O)O1 [Lubiprostone]	25.2
Cc1cnc(-c2cc(N3CCN(C(=O)CCS(C)(=O)=O)CC3)ncc2Cl)c(C)c1	0.184
C[C@H](N[C@@H](CCc1ccccc1)C(=O)O)C(=O)N1CCC[C@H]1C(=O)O [Enalaprilat dihydrate]	0.574

Compound	MBP+ mature oligodendrocyte number
CC(C)(C(=O)O)c1ccc(C(O)CCCN2CCC(C(O)(c3ccccc3)c3ccccc3)CC2)cc1 (stereo not drawn) [Fexofenadine HCl]	1.53
CC(NCCc1ccc(O)cc1)C(O)c1ccc(O)cc1 (stereo not drawn) [Ritodrine HCl]	-0.164
CC(C)(C)c1ccc(C(O)CCCN2CCC(C(O)(c3ccccc3)c3ccccc3)CC2)cc1 (stereo not drawn) [Terfenadine]	< -3.85
CC(C(O)c1ccc(O)cc1)N1CCC(Cc2ccccc2)CC1 (stereo not drawn) [Ifenprodil tartrate]	8.03
CC(C)(C(=O)O)c1ccc(C(O)CCCN2CCC(C(O)(c3ccccc3)c3ccccc3)CC2)cc1 (stereo not drawn) [Fexofenadine hydrochloride]	0.659
CC(C(O)c1ccc(O)cc1)N1CCC(Cc2ccccc2)CC1 (stereo not drawn) [Ifenprodil Tartrate]	20.3
CC(NCCc1ccc(O)cc1)C(O)c1ccc(O)cc1 (stereo not drawn) [Ritodrine hydrochloride]	1.15
C[C@H](N[C@@H](CCc1ccccc1)C(=O)O)C(=O)N1CCC[C@H]1C(=O)O [Enalaprilat Dihydrate]	-0.467
C[C@@H](CN1CCC(Cc2ccccc2)CC1)[C@@H](O)c1ccc(O)cc1 [Ro 25-6981 hydrochloride]	14.6
CC(=Cc1ccc(C(=O)O)cc1)c1ccc2c(c1)C(C)(C)CCC2(C)C	0.539
O=C(/C=C/c1ccc(CN(CCO)CCc2c[nH]c3ccccc23)cc1)NO [LAQ824 (Dacinostat)]	< -6.7
CC(C)(C)[N+]([O-])=Cc1ccc(S(=O)(=O)O)cc1S(=O)(=O)O	2.35
CC(C)c1cc(-c2ccc(F)c3ccccc23)nc(N)n1	6.85
Nc1ccc2ncnc(NCCc3ccc(Oc4ccccc4)cc3)c2c1	< -6.35
N#C/C(=C1/SC[C@@H](c2ccc(Cl)cc2Cl)S1)n1ccnc1 [Luliconazole]	19.8
CC(=O)O[C@]1(C(C)=O)CC[C@H]2[C@@H]3C=C(Cl)C4=CC(=O)[C@@H]5C[C@@H]5[C@]4(C)[C@H]3CC[C@@]21C [Cyproterone Acetate]	21.5
CC(=O)S[C@@H]1CC2=CC(=O)CC[C@]2(C)[C@H]2CC[C@@]3(C)[C@@H](CC[C@@]34CCC(=O)O4)[C@H]12 [Spironolactone]	1.84 ± 1.7
CC(=O)O[C@]1(C(C)=O)CC[C@H]2[C@@H]3C[C@H](C)C4=CC(=O)CC[C@]4(C)[C@H]3CC[C@@]21C [Medroxyprogesterone acetate]	16.5
CC(=O)OCC(=O)[C@@]1(O)CC[C@H]2[C@@H]3CCC4=CC(=O)CC[C@]4(C)[C@H]3C(=O)C[C@@]21C [Cortisone 21-acetate]	-0.825
C[C@]12CCC(=O)C=C1CC[C@@H]1[C@@H]2CC[C@@]2(C)[C@H]1CC[C@]2(O)C(=O)CO [Cortexolone]	0.431
CC(=O)OCC(=O)[C@@]1(O)CC[C@H]2[C@@H]3CCC4=CC(=O)CC[C@]4(C)[C@H]3C(=O)C[C@@]21C [Cortisone acetate]	-0.164
CC(=O)O[C@]1(C(C)=O)CC[C@H]2[C@@H]3C=C(C)C4=CC(=O)CC[C@]4(C)[C@H]3CC[C@@]21C [Megestrol Acetate]	15.4
CC(=O)O[C@]1(C(C)=O)CC[C@H]2[C@@H]3C[C@H](C)C4=CC(=O)C=C[C@]4(C)[C@@]3(F)[C@@H](O)C[C@@]21C [Fluorometholone Acetate]	10.3
CC(=O)O[C@]1(C(C)=O)CC[C@H]2[C@@H]3C=C(Cl)C4=CC(=O)[C@@H]5C[C@@H]5[C@]4(C)[C@H]3CC[C@@]21C [Cyproterone acetate]	3.38
